This is part of a sample that, as a whole, favours compounds with a hit. Of some 83,000 tested, about 20% had one in any assay.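 Cell lines were cultured in 96-well plates, exposed to a single compound concentration, and assessed for percent growth 48 hours later.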 Unmarked numbers belong to inactive results. The source made the active and inactive calls. How the source made its calls: active means growth percent below 10; inactive means the rest.

Test systems include NCI-H23 lung; NCI-H322M lung; HOP-62 NSCLC; NCI-H460 lung; HOP-92 NSCLC; NCI-H522 lung; A549/ATCC NSCLC; 786-0 renal; COLO 205 colon; DU-145 prostate; K-562 leukemia; MALME-3M melanoma; MDA-MB-231 breast; RXF 393 renal; SF-268 CNS; SF-295 CNS; SF-539 CNS; UACC-257 melanoma; M14 melanoma.
Test in all cases: NCI-60 one-dose screen, 48 h (100 = growth as untreated, 0 = no growth, -100 = all killed)
Holding throughout (conditions): 10 µM unless noted

For `C/C(=C(/c1ccc(Cl)cc1)c1ccc(OCCN2CCCCCC2)cc1)c1ccccc1`, the growth with NCI-H23 lung was 74.9%; in the experiment with NCI-H322M lung it was 93.2%; in the experiment with HOP-62 NSCLC, 90.3%; in the experiment with NCI-H460 lung it was 76.3%; with HOP-92 NSCLC it was 82.6%; in the experiment on NCI-H522 lung, 72.9%. In addition, the growth is 67.8% in the experiment on A549/ATCC NSCLC; 82% in the experiment on 786-0 renal; 15.9% with COLO 205 colon; 83.5% with DU-145 prostate; 22.7% in the experiment with K-562 leukemia; 81.7% in the experiment on MALME-3M melanoma. Also, the growth in the experiment with MDA-MB-231 breast is 86.9%; in the experiment with RXF 393 renal, 81.4%; in the experiment with SF-268 CNS it was 93%; in the experiment with SF-295 CNS, 86.4%; in the experiment on SF-539 CNS it was 72.4%; with UACC-257 melanoma, 92.2%. For the same molecule, the growth in the experiment with M14 melanoma is 81.4%.

`Cc1nc(NC(=O)N2CCC[C@H]2C(N)=O)sc1-c1ccnc(C(C)(C)C(F)(F)F)c1`: the growth was 57.9% with NCI-H23 lung; 6.7% (active) in the experiment with NCI-H322M lung; 49.4% in the experiment with HOP-62 NSCLC; 24% in the experiment on NCI-H460 lung; -4.57% (active) in the experiment on HOP-92 NSCLC; 33.6% in the experiment on NCI-H522 lung. Besides, the growth with A549/ATCC NSCLC is 21%; in the experiment with 786-0 renal, 59.5%; in the experiment with COLO 205 colon, 13.7%; with DU-145 prostate, 34.1%; in the experiment with K-562 leukemia, 80.9%; in the experiment with MALME-3M melanoma, 43.8%. Also, the growth in the experiment with MDA-MB-231 breast is 65.3%; in the experiment on RXF 393 renal, 25.6%; in the experiment on SF-268 CNS, 54.2%; with SF-295 CNS it was 32.8%; in the experiment on SF-539 CNS, 28.1%; in the experiment on UACC-257 melanoma, 40%. Also, the growth in the experiment with M14 melanoma is 41.4%.

Take `O=C(NC[C@H](O)CO)c1ccncc1Nc1ccc(I)cc1F`: the growth in the experiment on NCI-H23 lung is 15.9%; in the experiment on NCI-H322M lung it was 19.8%; with HOP-62 NSCLC it was 23.7%; with NCI-H460 lung, 53.2%; with HOP-92 NSCLC, -25.4% (active); with NCI-H522 lung, 51.6%. Besides, the growth in the experiment on A549/ATCC NSCLC was 32.2%; in the experiment on 786-0 renal, 70.2%; in the experiment on COLO 205 colon it was -8.7% (active); in the experiment with DU-145 prostate, 63.4%; in the experiment with K-562 leukemia, 37.2%; in the experiment with MALME-3M melanoma it was -7.31% (active). The growth is 29.8% in the experiment on MDA-MB-231 breast; 15.1% in the experiment on RXF 393 renal; 71.3% in the experiment on SF-268 CNS; 67.1% with SF-295 CNS; 52.5% in the experiment with SF-539 CNS; -19.2% (active) in the experiment with UACC-257 melanoma. The growth in the experiment with M14 melanoma was 3.95% (active).

In the case of `Cc1cc(O)cc(-c2c(-c3ccnc(-c4cccnc4)c3)cnn2C)c1`, the growth in the experiment with NCI-H23 lung was 93.6%; in the experiment on NCI-H322M lung, 66.6%; with HOP-62 NSCLC it was 67.2%; in the experiment on NCI-H460 lung, 67.4%; with HOP-92 NSCLC, 42.7%; in the experiment with NCI-H522 lung, 46.9%. The growth with A549/ATCC NSCLC was 78.1%; in the experiment with 786-0 renal, 67.7%; in the experiment with DU-145 prostate it was 70.4%; in the experiment on K-562 leukemia, 57.8%; in the experiment with MALME-3M melanoma, 49.7%; in the experiment on MDA-MB-231 breast it was 60.2%. Besides, the growth in the experiment on RXF 393 renal was 54.4%; in the experiment with SF-268 CNS, 72.8%; with SF-295 CNS, 59.2%; in the experiment on SF-539 CNS, 42.7%; in the experiment with UACC-257 melanoma it was 83.1%; with M14 melanoma it was 66%.

`Cc1ccc(C(=O)Nc2ccc(CN3CCN(C)CC3)c(C(F)(F)F)c2)cc1C#Cc1cnc2cccnn12`: the growth is -84.8% (active) in the experiment on NCI-H23 lung; -98.8% (active) in the experiment with NCI-H322M lung; -93.6% (active) with HOP-62 NSCLC; -83.3% (active) with NCI-H460 lung; -74.1% (active) in the experiment with HOP-92 NSCLC; -86.6% (active) in the experiment on NCI-H522 lung. Besides, the growth in the experiment with A549/ATCC NSCLC was -95.1% (active); with 786-0 renal it was -91% (active); in the experiment on COLO 205 colon it was -88.2% (active); in the experiment with DU-145 prostate it was -99.7% (active); in the experiment on K-562 leukemia it was -64.9% (active); with MALME-3M melanoma it was -85.5% (active). Also, the growth with MDA-MB-231 breast was -85% (active); with RXF 393 renal, -95.1% (active); with SF-268 CNS, -96.4% (active); with SF-295 CNS, -95.7% (active); in the experiment with SF-539 CNS, -97.2% (active); in the experiment with UACC-257 melanoma it was -88.3% (active). In the experiment with M14 melanoma, the growth was -88.8% (active).

Regarding `COC(=O)[C@@H](C)CNS(=O)(=O)N(c1cc(C(F)(F)F)cc(C(F)(F)F)c1)C1CCN(Cc2ccc(F)cc2)CC1`, the growth is 66.8% with NCI-H23 lung; 79% in the experiment on NCI-H322M lung; 79% in the experiment with HOP-62 NSCLC; 62.3% in the experiment on NCI-H460 lung; 47.8% with HOP-92 NSCLC; 56.1% in the experiment with NCI-H522 lung. Further, the growth was 54% in the experiment with A549/ATCC NSCLC; 59.7% in the experiment on 786-0 renal; -43.2% (active) in the experiment on COLO 205 colon; 92.9% in the experiment with DU-145 prostate; 43.8% with MALME-3M melanoma; 71% in the experiment on MDA-MB-231 breast. Also, the growth in the experiment on SF-268 CNS was 84.4%; with SF-295 CNS it was 81.1%; in the experiment on SF-539 CNS, 73.5%; with M14 melanoma, 58.5%.

Regarding `COc1ccc2c(CCC(c3ccccc3)c3ccccc3)c3[n+](cc2c1OC)CCc1cc2c(cc1-3)OCO2`, the growth in the experiment with NCI-H23 lung was 0.765% (active); in the experiment with NCI-H322M lung, 33.1%; with HOP-62 NSCLC, 9.37% (active); in the experiment on NCI-H460 lung, -3.4% (active); in the experiment with HOP-92 NSCLC it was -9.89% (active); with NCI-H522 lung, -0.122% (active). Moreover, the growth with A549/ATCC NSCLC was 15.7%; in the experiment on 786-0 renal, 14.8%; with COLO 205 colon, -58.8% (active); in the experiment on DU-145 prostate, 18.5%; in the experiment on K-562 leukemia it was 6.12% (active); in the experiment with MALME-3M melanoma it was -7.17% (active). Besides, the growth is -28.7% (active) in the experiment with MDA-MB-231 breast; 19.8% in the experiment with SF-268 CNS; -15.8% (active) with SF-295 CNS; 13.6% in the experiment on SF-539 CNS; 2.51% (active) in the experiment with M14 melanoma.

The record behind these values is PubChem BioAssay (NCI).
